Experimental findings from PubChem BioAssay (Tox21) are described below.

Records with an inconclusive call do not appear. Entries that show only a call come without a potency. The source made the active and inactive calls. The call rests on the fitted dose curve; in most records, active means well fitted activation curve with a large enough effect in the repeat runs; inconclusive means weak or mixed curves; inactive means no such curve, though single readings can be large or run the other way.
Potency means the concentration at half of the fitted maximal effect.

The nature of this assay: qHTS assay for small molecules that induce genotoxicity in human embryonic kidney cells expressing luciferase-tagged ATAD5 (AID 651632). Further: nearly all actives have a fitted effect of over 15% in size. Particulars: HEK293T ATAD5-luciferase induction, 16 h; series mostly up to 83.3 µM. From the text: U.S. Tox21 Program National Center for Advancing Translational Sciences [NCATS] NIH Chemical Genomics Center [NCGC] U.S. Environmental Protection Agency [EPA] National Institutes of Environmental Health Sciences [NIEHS] National Toxicology Program [NTP] U.S. Food and Drug Administration [FDA] Tox21 Assay Overview: As cancer cells divide rapidly and during every cell division they need to duplicate their genome by DNA replication. The failure to do so results in the cancer cell death. Based on this concept, many chemotherapeutic agents were developed but have limitations such as low efficacy and severe side effects etc. A new cell based assay was developed to find the compounds that effectively block DNA replication either by directly damaging DNA or by inhibiting other cellular mechanisms. Enhanced Level of Genome Instability Gene 1 (ELG1; human ATAD5) protein levels increase in response to various types of DNA damage. Using a luciferase reporter-gene tagged with ATAD5, a cell-based assay [developed by Kyungjae Myung, NHGRI, NIH] was used to measure the induction of ATAD5 in human embryonic kidney cells (HEK293T). So, increase in luciferase activity can be used to identify the compounds that cause genetic stress.
Tox21 Assay Protocol Summary: For genotoxicity screening, 2,000 cells in 5 uL/well were dispensed into white, solid-bottom 1536-well plates using a Multidrop Combi (Thermo Scientific) dispenser. Following transfer of 23 nL compound or DMSO vehicle by a pin tool, the plates were incubated 16 hr at 37C and 5% CO2. 5 ul Amplite (AAT Bioquest, Inc.) was then added to each plate and following 30 min incubation at room temperature, luciferase activity was quantified on a ViewLux CCD-based plate reader.
Turning to `C[C@H]1NCc2cc(-c3ccc4c(=O)c(C(=O)O)cn(C5CC5)c4c3OC(F)F)ccc21`, the Potency entry is “inactive”.
On the same count and under the same terms, the entry for `CCCCCCCCCCCCCCCC[N+](C)(C)CC` is “inactive”.
With `Cc1cc(-n2nc3ccc(Cl)cc3n2)c(O)c(C(C)(C)C)c1`, the Potency result is “inactive”.
On to `c1ccsc1`, for which the Potency result was “inactive”.
The same measure, in the same setting: the result for `Cc1c(C)c2c(c(C)c1OC(=O)c1cccnc1)CC[C@@](C)(CCC[C@H](C)CCC[C@H](C)CCCC(C)C)O2` reads “inactive”.
Consider `S=C([S-])NCCNC(=S)[S-].S=C([S-])NCCNC(=S)[S-].[Mn+2].[Zn+2]`, for which the Potency entry is “inactive”.
Still for that read-out and setting: the entry for `CCCCCc1ccc(Cl)cc1` is “inactive”; for `CC(=O)[C@H]1CC[C@H]2[C@@H]3CCC4=CC(=O)CC[C@]4(C)[C@H]3CC[C@]12C` it is “inactive”.
Still for that read-out and setting: the result for `CCCC[P+](C)(CCCC)CCCC` reads “inactive”; that for `ClCCl`, “inactive”; that for `CCN(CC)C(=O)c1cc(S(=O)(=O)Cc2ccccc2)c(N2CCC(c3ccccc3)CC2)cc1N(CC)CCN(C)C`, “inactive”.
As to `CCOC(=O)c1ccc(C2CCC(NC[C@H](O)COc3ccc(O)c(NS(C)(=O)=O)c3)CC2)cc1` (stereo not given in full), the Potency result is “inactive”.
On the same count and under the same terms, the result for `CCCC1CCC(=O)CC1` reads “inactive”.
Still for that read-out and setting: the result for `Oc1c(I)cc(Cl)c2cccnc12` reads “inactive”; that for `CCCCCCCCCCC[C@@H](C[C@@H]1OC(=O)[C@H]1CCCCCC)OC(=O)[C@H](CC(C)C)NC=O`, “inactive”; that for `CCCCOC(=O)CO`, “inactive”.
Same read-out and setting: the entry for `O=C1CCCCCCCCCCCCCCCO1` is “inactive”; for `c1ccc(C(O[C@@H]2CCCN(CCc3ccc4c(c3)OCO4)C2)c2ccccc2)cc1` it is “inactive”.
As to `C1CCC(SSC2CCCCC2)CC1`, the Potency entry was “inactive”.
As to `Cc1ccc(C(=O)O)cc1`, the Potency result was “inactive”.
Still for that read-out and setting: the result for `OC[C@H]1O[C@H](O[C@H]2O[C@H](CO)[C@@H](O)[C@H](O)[C@H]2O)[C@H](O)[C@@H](O)[C@@H]1O` reads “inactive”; that for `Cc1cc(C(C)(C)C)c(O)c(C)c1Cn1c(=O)n(Cc2c(C)cc(C(C)(C)C)c(O)c2C)c(=O)n(Cc2c(C)cc(C(C)(C)C)c(O)c2C)c1=O`, “inactive”; that for `CN(C)Cc1ccccc1O`, “inactive”.
As for `CC(C)=CCC1=C(O)c2ccccc2C(=O)C1=O`, the Potency entry is “inactive”.
With `O=S(=O)(O)c1ccc(Nc2nc(Nc3ccc(/C=C/c4ccc(Nc5nc(Nc6ccc(S(=O)(=O)O)cc6)nc(N(CCO)CCO)n5)cc4S(=O)(=O)O)c(S(=O)(=O)O)c3)nc(N(CCO)CCO)n2)cc1`, the Potency result is “inactive”.
The same measure, in the same setting: the entry for `CC1(C)CC(O)CC(C)(C)N1` is “inactive”; for `CN(C)C(=O)COC(=O)Cc1ccc(OC(=O)c2ccc(N=C(N)N)cc2)cc1` it is “inactive”.
Same read-out and setting: the result for `FC(F)(F)c1cccc(Cl)c1` reads “inactive”; that for `CC(C)OC(=O)C(O)(CC(=O)O)CC(=O)O`, “inactive”.
The same measure, in the same setting: the entry for `CCC(CC)C(C)CCOC(C)=O` (stereo not given) is “inactive”.
Consider `O=C(O)Cc1ccccc1Nc1c(Cl)cccc1Cl`, for which the Potency result was “inactive”.
Same read-out and setting: the result for `C=Cc1ccccc1C=C` reads “inactive”.
Consider `O=C(O)O`, for which the activation is 4.66% [at 8.08 µM] (inactive).
`CCCCCC(C)OC(=O)COc1ccc(Cl)c2cccnc12` (stereo not given): the Potency entry was “inactive”.
Still for that read-out and setting: the figure for `C=CC(=O)OCCOC(=O)C=C` is 21.7 µM (active).
Still for that read-out and setting: the result for `C#C[C@]1(O)CC[C@H]2[C@@H]3[C@H](C)CC4=C(CCC(=O)C4)[C@H]3CC[C@@]21C` reads “inactive”.
Same read-out and setting: the entry for `CCCCNS(=O)(=O)c1ccc(C)cc1` is “inactive”; for `CCO[C@@H]1O[C@H](C(COCc2ccccc2)OCc2ccccc2)[C@H](OCc2ccccc2)[C@H]1O` (stereo not given in full) it is “inactive”.
`CC(=O)Oc1cc2c(s1)CCN(C(C(=O)C1CC1)c1ccccc1F)C2` (stereo not given): the Potency result was “inactive”.
Still for that read-out and setting: the result for `CC(C(=O)O)c1ccc2c(c1)[nH]c1ccc(Cl)cc12` (stereo not given) reads “inactive”.
